Experimental data reported in PubChem BioAssay (NCI).
Compounds without any hit were thinned out: in the full panel of roughly 83,000, 20% have a hit.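 Testing used 96-well plates and a 48-hour single-concentration exposure. Example: -40 means 40% of the starting cells died.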 A number with no mark means an inactive call. Calls of active or inactive are those of the source. Rule for the calls: active = growth percent below 10; inactive = the rest.

Tests used:
Assay in all cases: NCI-60 one-dose screen, 48 h (100 = growth as untreated, 0 = no growth, -100 = all killed)
Conditions in all cases: 10 µM unless noted
[1] = system: EKVX NSCLC
[2] = system: SN12C renal
[3] = system: UO-31 renal
[4] = system: TK-10 renal
[5] = system: ACHN renal
[6] = system: CAKI-1 renal
[7] = system: A498 renal
[8] = system: CCRF-CEM leukemia
[9] = system: MOLT-4 leukemia

Row | SMILES | growth [1] | growth [2] | growth [3] | growth [4] | growth [5] | growth [6] | growth [7] | growth [8] | growth [9]
1 | O=Nc1ccc2ccccc2c1O | 64.1% | 42.4% | 79.8% | 9.55% (active) | 69.1% | 78.1% | 95.3% | 64.5% | 91.2%
2 | Cc1cc(C(=C2C=CC(=Nc3ccccc3)C=C2)c2ccc(Nc3ccccc3)cc2)ccc1N | -42.7% (active) | -63.5% (active) | -67.4% (active) | -64.7% (active) | -89.8% (active) | -56.6% (active) | -78.8% (active) | 3.34% (active) | 22.2%
3 | O=C(/C=C/c1ccccc1)c1ccccc1O | 89.2% | 92.1% | 64.6% | 94.3% | 87% | 75.2% | 98.3% | 55.1% | 70.2%
4 | Cc1ccc(NC2=CC(=O)C(=O)c3ccccc32)cc1 | 73% | -39.2% (active) | -18.4% (active) | 42.4% |  | 35.5% | 63.2% | 27% | 28.7%
5 | Cc1cc(Br)c2nsnc2c1[N+](=O)[O-] | 106% | 29.4% | 40.2% | 36% | 36.2% | -34.5% (active) | 99.2% | 20.1% | 39.4%
6 | S=C(S)OCN1CCOCC1 | 97.4% | 103% | 75.9% | 97.9% | 100% | 92.6% | 70.6% | 59% | 92.5%
7 | O=[N+]([O-])c1ccc(C(Br)c2ccc([N+](=O)[O-])cc2)cc1 | 109% | 54.9% | 47.4% | 97.5% | 98.3% | 92.2% | 101% | 16.3% | 12.5%
8 | Cc1cc(=O)oc2cc(O)cc(O)c12 | 99.3% | 102% | 83.5% | 97.8% | 102% | 94.6% | 117% | 107% | 99.8%
9 | O=C(c1ccccc1)c1ccc(O)c2ncccc12 | 51.1% | 31.6% | 7.3% (active) | 83.1% | 18.5% | 8.47% (active) | 53.1% | 29.5% | 21.2%
10 | O=C1C=CC(=O)N1c1ccccc1 | 99.6% | 84.4% | 87.4% | 105% | -37.3% (active) |  | 105% |  | 42.2%
11 | S=C(SSC(=S)N1CCOCC1)N1CCOCC1 | 95.3% | 99.7% | 76.9% | 95.7% | 98.3% | 79.1% | 90.6% | 21.9% | 93.6%
12 | C=C(C(N)=O)C(N)C(=O)O (stereo not given) |  | 108% | 97.6% | 109% | 108% | 116% | 113% |  | 
13 | CC1=CC(=NC(=O)CBr)C=C/C1=N\S(=O)(=O)c1ccccc1 |  | 14.1% | 73.1% | 79.2% | 46.9% |  | 97.2% | 12.2% | 43.7%
14 | CC(=O)OC1CC2CCC1(C)C2(C)C (stereo not given) | 102% | 98.6% |  |  | 96.7% | 92.6% | 108% | -45% (active) | 112%
15 | O=C/C=C/c1ccc([N+](=O)[O-])cc1 |  | 102% | 84.2% | 99.9% | 112% | 100% | 78.6% | 87.6% | 82.1%
16 | O=[n+]1c2ccccc2n([O-])c2cc(Cl)ccc21 |  | 62.3% |  | 102% | 20.7% | 19.3% | 81.6% | -6.38% (active) | -30.4% (active)

Row | SMILES | growth [1] | growth [2] | growth [3] | growth [4] | growth [5] | growth [6] | growth [7] | growth [8] | growth [9]
17 | CN(C)c1ccc(/C=C/c2cc[n+](C)c(/C=C/c3ccc(N(C)C)cc3)c2)cc1 |  | 13.5% | -11.4% (active) | 0.183% (active) | 14.6% | -4.63% (active) | -10.3% (active) | 6.95% (active) | -26.5% (active)
18 | S=C1SCN(Cc2cccs2)CN1Cc1cccs1 |  | 98.7% | 88.8% | 90.7% | 105% | 99.4% | 95.7% | 70.9% | 100%
19 | CC[n+]1ccc(Nc2ccc(NC(=O)c3ccc(Nc4cc[n+](CC)c5ccc([N+](=O)[O-])cc45)cc3)cc2)cc1 |  | 86% | 91.4% |  | 96.9% | 94.2% | 103% | 89.1% | 93.3%
20 | Oc1ccccc1N=Cc1ccccc1 |  | 81.7% | 67.4% |  | 85.1% | 97.7% | 97.7% | 86.6% | 81.2%
21 | O=C1C=CC(=O)N1c1cccc2c1CCCC2 |  | 97.2% | 87.9% | 102% | 79.3% | 82.3% | 96.2% | 9.65% (active) | 74.2%
22 | CSc1nc(C)c(C(=O)CCN2CCN(c3ccccn3)CC2)s1 |  | 97.6% | 82.9% | 118% | 101% | 100% | 88.4% |  | 
23 | C[C@@]1(CO)[C@H](O)CC[C@@]2(C)[C@H]1CC[C@H]1C[C@@H]3C[C@@]12CC[C@@]3(O)COC(=O)CN | 74.2% | 61.6% |  | 85.3% |  | 17% |  | 32.8% | 28.2%
24 | CN(C)c1ccc(/C=C/c2nccc3ccccc23)cc1 |  | 75.6% | 58.4% | 88.2% | 87.1% | 73.6% |  |  | 99.9%
25 | CCCCCCCCCCCC[n+]1ccc(CCCCCCCCC)cc1 |  | -70.9% (active) |  | -31.4% (active) | -80.7% (active) | 23.4% | -25.4% (active) | -34.9% (active) | -44.7% (active)
26 | CCCN(CCC)C(=O)c1ccc(C)cc1 | 89.2% | 97.9% |  | 99.6% | 102% | 99.2% | 27% | 85.7% | 101%
27 | C(=N\Nc1ccc2ccccc2n1)/c1ccccn1 | 20.7% | 17.7% |  | 48% | 7.28% (active) | 2.92% (active) | 26.7% | 16.9% | 6.6% (active)
28 | CC(C)(C)c1ccc(O)c(Br)c1 |  | 94.6% | 86.5% | 111% | 104% | 96.4% | 73.4% | 7.22% (active) | 112%
29 | O=[N+]([O-])c1ccc(Oc2ccccc2Cl)c([N+](=O)[O-])c1 | 104% | 90.4% |  |  | 100% | 82.7% | 84.7% | 57.8% | 22.7%
30 | COc1cc(/C=C2\SC(=S)N(/C=C/c3nc4ccccc4[nH]c3=O)C2=O)cc(OC)c1OC | 84.6% | 98.2% |  | 70.1% | 82.4% | 87.2% | 60% | 91.7% | 91.2%
31 | O=C1CSC(=S)N1Cc1cccnc1 |  | 103% | 71% | 9.3% (active) | 97.2% | 63.9% |  | 12.9% | 51.4%
